Measurements taken from ChEMBL document CHEMBL2218924, “A broad activity screen in support of a chemogenomic map for kinase signalling research and drug discovery” (Biochem J, 2013).

Key:
[1] = target: Tyrosine-protein kinase SYK (Homo sapiens) (UniProt P43405); conditions: at 10 µM
[2] = target: T1, Mitogen-activated protein kinase kinase kinase 7 (Homo sapiens) (UniProt O43318); conditions: at 1 µM
T1 sequence (whole entry): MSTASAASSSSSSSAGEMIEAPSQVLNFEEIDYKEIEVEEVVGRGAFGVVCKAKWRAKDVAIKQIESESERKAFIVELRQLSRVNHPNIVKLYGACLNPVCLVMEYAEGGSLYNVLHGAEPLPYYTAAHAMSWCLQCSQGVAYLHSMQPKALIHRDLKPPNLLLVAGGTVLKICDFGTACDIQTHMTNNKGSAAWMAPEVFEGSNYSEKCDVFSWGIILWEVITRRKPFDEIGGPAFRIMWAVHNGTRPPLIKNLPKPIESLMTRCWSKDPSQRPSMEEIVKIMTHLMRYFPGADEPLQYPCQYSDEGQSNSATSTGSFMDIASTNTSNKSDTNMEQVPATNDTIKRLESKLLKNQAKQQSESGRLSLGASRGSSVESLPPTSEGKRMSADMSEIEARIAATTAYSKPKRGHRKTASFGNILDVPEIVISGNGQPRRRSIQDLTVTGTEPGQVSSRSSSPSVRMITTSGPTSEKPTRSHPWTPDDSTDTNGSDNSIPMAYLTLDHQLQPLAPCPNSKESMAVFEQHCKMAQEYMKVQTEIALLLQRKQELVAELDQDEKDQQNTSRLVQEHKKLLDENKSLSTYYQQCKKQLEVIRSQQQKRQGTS

[3] = target: T1, Mitogen-activated protein kinase kinase kinase 7 (Homo sapiens); conditions: at 10 µM
[4] = target: T2, Serine/threonine-protein kinase TAO1 (Homo sapiens) (UniProt Q7L7X3); conditions: at 10 µM
T2 sequence (whole entry): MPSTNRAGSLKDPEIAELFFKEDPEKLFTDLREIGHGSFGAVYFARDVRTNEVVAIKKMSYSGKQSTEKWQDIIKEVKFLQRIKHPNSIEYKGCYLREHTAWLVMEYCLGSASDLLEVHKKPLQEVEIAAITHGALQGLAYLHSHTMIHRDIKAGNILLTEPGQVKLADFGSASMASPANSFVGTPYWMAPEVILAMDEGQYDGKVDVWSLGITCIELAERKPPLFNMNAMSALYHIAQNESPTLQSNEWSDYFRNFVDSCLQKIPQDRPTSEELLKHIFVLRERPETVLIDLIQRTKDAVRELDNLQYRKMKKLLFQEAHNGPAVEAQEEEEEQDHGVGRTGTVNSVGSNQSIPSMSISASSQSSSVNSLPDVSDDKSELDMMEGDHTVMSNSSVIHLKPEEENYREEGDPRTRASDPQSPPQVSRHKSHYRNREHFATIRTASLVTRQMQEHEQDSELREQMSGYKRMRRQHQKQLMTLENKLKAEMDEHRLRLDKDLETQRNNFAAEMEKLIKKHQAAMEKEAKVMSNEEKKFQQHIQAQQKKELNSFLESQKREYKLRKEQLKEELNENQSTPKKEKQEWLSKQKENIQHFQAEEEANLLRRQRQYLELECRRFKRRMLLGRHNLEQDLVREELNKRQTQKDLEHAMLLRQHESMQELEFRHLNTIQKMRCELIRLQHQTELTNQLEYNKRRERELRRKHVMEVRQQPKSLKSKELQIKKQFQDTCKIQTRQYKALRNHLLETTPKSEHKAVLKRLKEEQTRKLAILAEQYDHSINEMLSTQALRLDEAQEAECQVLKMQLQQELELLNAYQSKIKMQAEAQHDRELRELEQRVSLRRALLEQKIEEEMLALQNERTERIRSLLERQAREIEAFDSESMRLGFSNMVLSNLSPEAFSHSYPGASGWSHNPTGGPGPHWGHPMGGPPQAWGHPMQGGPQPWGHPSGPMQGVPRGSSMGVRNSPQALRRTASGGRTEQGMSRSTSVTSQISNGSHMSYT

[5] = target: T3, Serine/threonine-protein kinase TAO2 (Homo sapiens) (UniProt Q9UL54); conditions: at 10 µM
T3 sequence (whole entry): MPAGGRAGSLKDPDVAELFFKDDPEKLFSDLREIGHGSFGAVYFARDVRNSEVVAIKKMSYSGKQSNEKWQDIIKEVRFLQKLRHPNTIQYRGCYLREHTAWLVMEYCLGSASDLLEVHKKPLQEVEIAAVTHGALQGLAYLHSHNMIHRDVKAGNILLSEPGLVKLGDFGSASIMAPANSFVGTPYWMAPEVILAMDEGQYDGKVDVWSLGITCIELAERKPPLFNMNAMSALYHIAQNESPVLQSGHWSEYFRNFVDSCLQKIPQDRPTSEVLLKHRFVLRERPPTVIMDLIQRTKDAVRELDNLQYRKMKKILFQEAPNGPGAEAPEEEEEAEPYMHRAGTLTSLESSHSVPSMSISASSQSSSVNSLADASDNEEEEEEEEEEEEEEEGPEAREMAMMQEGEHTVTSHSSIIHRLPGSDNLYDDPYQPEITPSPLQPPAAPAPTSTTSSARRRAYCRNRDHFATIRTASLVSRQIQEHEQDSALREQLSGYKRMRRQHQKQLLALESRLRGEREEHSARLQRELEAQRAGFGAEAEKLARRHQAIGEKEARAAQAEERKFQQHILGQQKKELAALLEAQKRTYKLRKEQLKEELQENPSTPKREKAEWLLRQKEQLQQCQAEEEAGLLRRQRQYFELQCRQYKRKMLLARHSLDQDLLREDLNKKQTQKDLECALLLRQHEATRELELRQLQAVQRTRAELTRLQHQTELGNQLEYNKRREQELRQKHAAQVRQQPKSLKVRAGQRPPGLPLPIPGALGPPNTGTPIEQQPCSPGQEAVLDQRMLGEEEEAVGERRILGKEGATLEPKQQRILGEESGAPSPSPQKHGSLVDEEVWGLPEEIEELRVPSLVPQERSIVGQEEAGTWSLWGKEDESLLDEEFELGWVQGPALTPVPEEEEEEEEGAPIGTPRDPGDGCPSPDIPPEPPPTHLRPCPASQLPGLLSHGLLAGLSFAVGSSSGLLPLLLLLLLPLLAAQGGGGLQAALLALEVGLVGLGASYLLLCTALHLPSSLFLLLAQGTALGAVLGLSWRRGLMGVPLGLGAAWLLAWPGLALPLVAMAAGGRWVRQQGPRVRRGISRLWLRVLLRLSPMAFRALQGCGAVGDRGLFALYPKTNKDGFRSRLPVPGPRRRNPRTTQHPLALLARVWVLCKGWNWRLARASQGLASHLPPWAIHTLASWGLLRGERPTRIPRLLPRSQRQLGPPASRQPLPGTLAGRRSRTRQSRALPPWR

[6] = target: T4, Serine/threonine-protein kinase TAO3 (Homo sapiens) (UniProt Q9H2K8); conditions: at 10 µM
T4 sequence (whole entry): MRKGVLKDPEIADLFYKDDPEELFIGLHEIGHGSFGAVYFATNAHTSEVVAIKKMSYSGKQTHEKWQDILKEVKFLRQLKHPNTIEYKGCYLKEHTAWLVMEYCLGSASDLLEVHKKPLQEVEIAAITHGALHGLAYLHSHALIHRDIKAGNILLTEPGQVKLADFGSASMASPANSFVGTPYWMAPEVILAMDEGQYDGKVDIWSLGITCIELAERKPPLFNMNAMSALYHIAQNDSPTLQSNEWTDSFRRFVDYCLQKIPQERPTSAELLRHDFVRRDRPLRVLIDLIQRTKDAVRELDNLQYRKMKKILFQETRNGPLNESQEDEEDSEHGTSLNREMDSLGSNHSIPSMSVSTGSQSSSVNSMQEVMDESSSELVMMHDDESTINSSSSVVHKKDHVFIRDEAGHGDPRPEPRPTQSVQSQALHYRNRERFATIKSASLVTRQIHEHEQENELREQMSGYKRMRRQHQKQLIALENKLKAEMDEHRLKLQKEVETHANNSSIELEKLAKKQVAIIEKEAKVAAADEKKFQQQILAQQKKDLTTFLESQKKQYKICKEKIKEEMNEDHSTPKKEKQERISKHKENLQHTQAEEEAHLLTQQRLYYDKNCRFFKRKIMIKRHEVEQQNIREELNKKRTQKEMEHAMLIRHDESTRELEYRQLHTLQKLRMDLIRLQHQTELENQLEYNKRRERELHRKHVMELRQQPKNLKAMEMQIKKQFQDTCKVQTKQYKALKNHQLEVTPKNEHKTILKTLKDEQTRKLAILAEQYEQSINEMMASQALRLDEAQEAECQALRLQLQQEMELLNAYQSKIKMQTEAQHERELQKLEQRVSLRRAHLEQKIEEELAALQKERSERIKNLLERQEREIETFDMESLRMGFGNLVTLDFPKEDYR

[7] = target: T5, Serine/threonine-protein kinase TBK1 (Homo sapiens) (UniProt Q9UHD2); conditions: at 1 µM
T5 sequence (whole entry): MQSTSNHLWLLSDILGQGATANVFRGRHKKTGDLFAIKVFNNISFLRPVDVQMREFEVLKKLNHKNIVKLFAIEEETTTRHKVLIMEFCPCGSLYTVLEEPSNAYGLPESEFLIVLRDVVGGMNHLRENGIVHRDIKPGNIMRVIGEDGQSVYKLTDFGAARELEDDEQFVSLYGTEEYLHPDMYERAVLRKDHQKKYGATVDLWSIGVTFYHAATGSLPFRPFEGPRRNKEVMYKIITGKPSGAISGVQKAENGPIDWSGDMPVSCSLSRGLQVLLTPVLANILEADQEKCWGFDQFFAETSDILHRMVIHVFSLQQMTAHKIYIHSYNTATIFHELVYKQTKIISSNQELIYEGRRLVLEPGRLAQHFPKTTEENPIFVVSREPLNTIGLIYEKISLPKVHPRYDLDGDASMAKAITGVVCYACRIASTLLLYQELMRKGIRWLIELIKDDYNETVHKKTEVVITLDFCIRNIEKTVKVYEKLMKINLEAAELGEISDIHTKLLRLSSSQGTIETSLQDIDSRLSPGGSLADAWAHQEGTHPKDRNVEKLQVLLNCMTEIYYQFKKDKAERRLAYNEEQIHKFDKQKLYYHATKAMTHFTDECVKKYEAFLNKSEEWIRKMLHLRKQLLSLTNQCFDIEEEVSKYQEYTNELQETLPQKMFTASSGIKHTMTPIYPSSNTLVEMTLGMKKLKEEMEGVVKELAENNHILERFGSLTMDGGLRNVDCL

[8] = target: T5, Serine/threonine-protein kinase TBK1 (Homo sapiens); conditions: at 10 µM

`Cc1cc(Nc2nc(-c3ccccc3)nc3ccccc23)n[nH]1` showed a residual activity [1] of 3%, a residual activity [2] of 67% and a residual activity [3] of 40%. It also gave a residual activity [4] of 51%, a residual activity [5] of 45% and a residual activity [6] of 67%. The residual activity [7] was 19% and the residual activity [8] was 0%.
